# A selection: hits, their analogues and other compounds. The true share with any hit is near 9.2%.
# FLuc counter: qHTS profiling assay for firefly luciferase inhibitor/activator using purifed enzyme and Km concentrations of substrates (counterscreen for miR-21 project) | purified FLuc, Km substrates, luminescence inhibition | Potency, µM (highest dose often 57.5 µM), for inactives: at the top dose activity change, negative = inhibition, actives largely listed as inhibitors | actives 6.9% (n = 360,000) | AID 588342, 2011;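 note: plate controls were vehicle for no effect and reference inhibitor for full effect; nearly all actives have a fitted effect of over 55% in size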
# Target sequence (P08659 whole entry, looked up): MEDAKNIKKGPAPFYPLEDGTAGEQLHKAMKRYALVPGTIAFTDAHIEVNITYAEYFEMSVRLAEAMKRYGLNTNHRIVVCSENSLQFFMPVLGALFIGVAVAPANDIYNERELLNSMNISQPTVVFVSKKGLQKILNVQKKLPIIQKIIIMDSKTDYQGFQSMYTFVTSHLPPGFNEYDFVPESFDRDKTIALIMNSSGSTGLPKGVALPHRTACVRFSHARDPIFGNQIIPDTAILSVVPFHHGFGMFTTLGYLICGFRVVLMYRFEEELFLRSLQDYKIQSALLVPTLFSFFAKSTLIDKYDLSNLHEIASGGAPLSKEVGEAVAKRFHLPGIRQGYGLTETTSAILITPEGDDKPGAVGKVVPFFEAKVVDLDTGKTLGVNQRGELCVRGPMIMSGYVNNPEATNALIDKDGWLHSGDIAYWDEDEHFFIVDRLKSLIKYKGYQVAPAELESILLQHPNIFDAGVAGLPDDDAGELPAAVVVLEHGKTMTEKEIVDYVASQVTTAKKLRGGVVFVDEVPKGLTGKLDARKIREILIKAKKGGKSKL
#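 Purified P. pyralis luciferase (10nM final) with 10uM D-luciferin and 10uM ATP (Km levels) in 50mM Tris acetate pH 7.5, 10mM Mg acetate, 0.01% Tween-20, 0.05% BSA; qHTS 6-point titration, ~60 µM downward; luminescence read.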
# ELG1 genotox: qHTS screen for small molecules that induce genotoxicity in human embryonic kidney (HEK293T) cells expressing luciferase-tagged ELG1; HEK293T ELG1-luciferase reporter, luminescence, 16 h; Potency, µM (series often up to 46 µM), without a hit: at the highest dose activity change, positive = activation, hits mostly activators; actives 1.3% (n = 330,000); AID 504466, 2011; note: % of control where 0% means no effect; nearly all actives have a fitted effect of over 60% in size
#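 HEK293T cells expressing luciferase-tagged ELG1 were treated with compound or DMSO for 16 hr at 37°C. Luciferase activity was then read after 30 min with ONE-Glo at room temperature; rising signal flags genetic stress.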
# SMN2 splice up: qHTS Assay for Enhancers of SMN2 Splice Variant Expression. AID 1458, 2008. HEK293 SMN2-luciferase splicing reporter, luminescence, 30-36 h. Potency, µM (highest dose often 46.1 µM), inactives show at the top dose activity change, positive = activation, actives largely listed as activators. actives 2.8% (n = 210,000); note: % of control where 0% means no effect; nearly all actives have a fitted effect of over 55% in size
#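 qHTS luciferase splicing reporter: luminescence rises when SMN2 exon 7 is included in transfected HEK293 cells. Compound exposure lasted 30-36 h at 37C, with 4.5 mM final sodium butyrate as control, followed by a ONE-Glo read.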
# ELG1 DNA repair: qHTS screen for small molecules that inhibit ELG1-dependent DNA repair in human embryonic kidney (HEK293T) cells expressing luciferase-tagged ELG1. HEK293T ELG1-luciferase reporter, luminescence, 16 h; DNA damage induced by 5-fluorouridine. Potency, µM (top dose mostly 46.1 µM), without a hit: top-dose activity change, negative = inhibition, most hits filed as inhibitors. actives 2.3% (n = 330,000); note: % is set by controls: 0 for no effect and ±100 for the full control effect; nearly all actives have a fitted effect of over 55% in size
#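 Quantitative HTS, concentration-response format. 2,000 cells/well co-treated with 5-fluorouridine and compound, 16 hr in 5% CO2 at 37 °C; ONE-Glo luminescence read after 30 min.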
# Rab9 promoter act: qHTS Assay for Rab9 Promoter Activators; Huh7 Rab9 promoter-luciferase reporter, luminescence, 24 h; Potency, µM (top dose mostly 9.22 µM), for the others: top-dose activation, negative = inhibition, usual class: activators; actives 2.8% (n = 320,000); AID 485297, 2010; note: % of control where 0% means no effect; nearly all actives have a fitted effect of over 60% in size
#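 Huh7 reporter line, Rab9 promoter upstream of luciferase. Compound exposure 24 h at 37 °C in reduced-serum medium with 10% FBS. Read-out: luminescence.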
# NPC1 promoter act: qHTS Assay for NPC1 Promoter Activators. Huh7 NPC1 promoter luciferase reporter, 24 h. Potency, µM (doses to about 9.22 µM), without a hit: top-dose activation, usual class: activators. actives 2.4% (n = 320,000). AID 485313, 2010; note: % of control where 0% means no effect; nearly all actives have a fitted effect of over 60% in size
#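 Cells: Huh7 expressing luciferase under the NPC1 promoter, 1500/well. Seeded 2 h, compound added, incubated 24 h at 37 °C. Luciferase reagent, 10 min ambient, then luminescence.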
# Active calls of the source: *; u = inconclusive; x = no result shown. Calls come from the whole dose curve; as a rule, active = well fitted curve in the direction sought with a large enough effect; inconclusive = small, poorly fitted or top-dose-only effect, or another doubt; inactive = no such curve, though single readings can be large; an effect the other way counts as inactive or inconclusive. Potency is the fitted concentration of half-maximal effect.
SMILES,FLuc counter,ELG1 genotox,SMN2 splice up,ELG1 DNA repair,Rab9 promoter act,NPC1 promoter act
c1coc(-c2nnc(-c3ccco3)nn2)c1,17µM*,4%,x,9%,u,u
O=C(Nc1ccc(Cl)cc1Cl)c1ccc2c(c1)OCCO2,0.3µM*,u,x,u,0.32µM*,0.4µM*
COC(=O)c1ccccc1NC(=O)c1ccc2nc(Cc3ccccc3)oc2c1,-2%,x,x,x,x,x
O=C(CCC(=O)n1ncc2ccccc21)N1CCCCC1,u,0%,x,u,3%,1%
COc1ccc(C(=O)NCCc2c[nH]c3ccccc23)cc1,9.5µM*,9.2µM*,x,u,1.6µM*,2.8µM*
CCc1ccc(/C=C/C(=O)c2ccc(N3CCOCC3)cc2)cc1,1.5µM*,2%,-31%,-3%,-1%,1%
O=C(Nc1nnc(C2CC2)s1)c1cc2c(s1)CCCCCC2,7%,14%,u,u,9%,23%
COc1ccc(/C=C(\C#N)c2nc3ccccc3c(=O)[nH]2)cc1OC,-6%,x,-7%,x,x,x
Cc1cccc(Cn2c(SCc3ccc(C(=O)NCCc4ccccc4)cc3)nc3cccnc32)c1,-14%,x,x,x,x,x
CN(C)C(=O)CCc1ccc2c3c([nH]c2c1)[C@]1(C)[C@@H](C(=O)N2CCOCC2)C[C@H](CC(=O)NCc2cccc(C(F)(F)F)c2)C(=O)N1CC3,x,10%,x,-6%,x,x
Cc1nc(-c2ccc(O)c(O)c2)cs1,-18%,23%,2%,u,29%,-7%
COc1ccc(Nc2ccc([N+](=O)[O-])cn2)cc1,u,0%,x,u,u,u
COc1ccccc1OCCNC(=O)CNC(=O)c1ccc(Cl)c(Cl)c1,0%,-5%,x,8%,-2%,0%
CCOc1ccc(-c2cc(CCCC(=O)NCCc3ccc(SC)cc3)no2)cc1,12µM*,x,12%,x,x,x
CCN(CC)c1ccc(/C=C(/C#N)C(=O)NC(C)C)o1,u,19%,25%,u,27%,8%
CCC(=O)N(Cc1cc(=O)[nH]c2ccccc12)c1ccccc1,0%,0%,x,-11%,-2%,2%
O=c1cc(-c2ccc(Cl)cc2)oc(=O)[nH]1,17µM*,-1%,x,0%,0%,-3%
CCC(C)c1ccc(NC(=O)c2ccco2)cc1 (stereo not drawn),0.43µM*,0.58µM*,x,u,0.32µM*,0.14µM*
CCc1cccc(NCc2ccccc2-c2nnc(-c3ccccc3Cl)o2)c1,3.4µM*,x,-3%,x,x,x
COc1cc(-c2nc3ccc(N4CCN(C)CC4)cc3[nH]2)cc(OC)c1OC,13µM*,7.3µM*,16µM*,u,-5%,0%
Cc1ccccc1CNC(=O)c1ccc(NC(=O)c2nsc3ccccc23)cc1,6.7µM*,x,x,x,x,x
CC(=O)Nc1ccc2nc(NC(=O)c3cccs3)sc2c1,2.1µM*,u,x,u,0.32µM*,0.63µM*
COc1ccc(N2CCN(C(=O)c3cc4c(s3)CCCCC4)CC2)cc1,17µM*,0%,x,-2%,-1%,3%
CCCC(=O)Nc1cccc(NC(=O)c2ccc3c(c2)OCO3)c1,u,0%,u,1%,4%,8%

# Assay outcomes: PubChem BioAssay, National Center for Advancing Translational Sciences (NCATS)
